Measurements: PubChem BioAssay AID1671192 (National Center for Advancing Translational Sciences (NCATS), 2021)
Results filed as inconclusive are left out. Calls of active or inactive are those of the source. The call rests on the fitted dose curve; in most records, active means well fitted curve in the direction sought with a large enough effect; inconclusive means small, poorly fitted or top-dose-only effect, or another doubt; inactive means no such curve, though single readings can be large or run the other way.

Molecular target: Polyunsaturated fatty acid lipoxygenase ALOX15 (Homo sapiens) (UniProt P16050)
Assay: Counterscreen qHTS for inhibitors of human arachidonate 12S-lipoxygenase (ALOX12): ALOX15 Assay
Method in brief: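 Purified human ALOX15 (15hLO-1) at 40 nM in 25 mM HEPES, 0.01% Triton X-100, pH 7.5, preincubated with compound 15 min at RT. Then 50 uM arachidonic acid for 30 min; hydroperoxide detected by Fe-xylenol orange as the 573/405 nm absorbance ratio.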

Polyunsaturated fatty acid lipoxygenase ALOX15 (Homo sapiens), sequence (P16050 whole entry, looked up): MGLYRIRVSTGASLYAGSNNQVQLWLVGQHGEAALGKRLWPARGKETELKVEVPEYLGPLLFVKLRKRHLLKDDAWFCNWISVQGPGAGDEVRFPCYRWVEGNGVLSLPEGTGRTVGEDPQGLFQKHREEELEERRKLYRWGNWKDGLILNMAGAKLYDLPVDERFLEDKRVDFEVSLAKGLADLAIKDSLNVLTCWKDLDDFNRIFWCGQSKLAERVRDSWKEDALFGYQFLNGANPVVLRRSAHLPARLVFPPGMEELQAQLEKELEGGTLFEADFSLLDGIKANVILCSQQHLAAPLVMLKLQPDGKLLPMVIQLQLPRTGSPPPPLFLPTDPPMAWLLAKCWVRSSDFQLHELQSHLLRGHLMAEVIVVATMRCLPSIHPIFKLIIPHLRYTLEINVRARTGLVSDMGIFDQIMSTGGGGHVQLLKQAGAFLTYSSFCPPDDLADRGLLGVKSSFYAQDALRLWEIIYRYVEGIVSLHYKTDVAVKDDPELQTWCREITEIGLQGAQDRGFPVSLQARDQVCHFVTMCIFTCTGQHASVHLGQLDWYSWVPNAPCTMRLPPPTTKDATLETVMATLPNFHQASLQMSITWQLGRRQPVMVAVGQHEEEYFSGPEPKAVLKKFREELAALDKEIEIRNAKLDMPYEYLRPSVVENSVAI

Row | SMILES | outcome
1 | N#Cc1ccc(CN2CCC3(CN[S+](=O)([O-])c4cnccc4O3)C2)cc1 (stereo not drawn) | inactive
2 | CN(C)C(=O)N1CCn2c(nnc2-c2cncc(Br)c2)C1 | inactive
3 | Cc1ccc(-c2cccc(C=O)c2)cc1Cl | inactive
4 | COc1cccc(CNc2ncnc3c2CN(C2CCCNCC2)C(=O)CN3C)c1 (stereo not drawn) | inactive
5 | O=C1NCc2ccccc2CC12CCN(Cc1ccnc3ccccc13)C2 (stereo not drawn) | inactive
6 | CN1CC(=O)N(C2CCNCC2)Cc2c1ncnc2N1CCC(N2CCOCC2)CC1 | inactive
7 | O=C1NC2(Cc3ccccc31)CN(C(=O)c1ccccc1)C2 | inactive
8 | c1cncc(CN2CCn3c(nnc3C3CCCNC3)C2)c1 (stereo not drawn) | inactive
9 | O=C(O)c1ccc(-c2cnccn2)cc1 | inactive
10 | CC(C)NC(=O)NC1CC2(CCN(Cc3ccc(O)cc3)CC2)c2ccccc21 (stereo not drawn) | inactive
11 | O=C(N1CCCC1)N1CCN(c2ccc(Cl)nn2)C(=O)C1 | inactive
12 | CN1CC(=O)N(C2CCNC2)Cc2c(NCCc3cccc(F)c3)ncnc21 (stereo not drawn) | inactive
13 | O=C1NCc2ccccc2CC12CCN(Cc1ccc(O)cc1)CC2 | inactive
14 | O=C1NCc2ccccc2CC12CCCN2Cc1ccccc1Cl (stereo not drawn) | inactive
15 | O=C(NCC(F)(F)F)c1cc(C2CC2)nc2c1c(C1CCCN1)nn2-c1ccccc1 (stereo not drawn) | inactive
16 | O=C(c1cc(C2CC2)nc2onc(C3CCCN3)c12)N1CCOCC1 (stereo not drawn) | inactive
17 | O=C1NCc2ccccc2CC12CCCN2Cc1ccc(Br)cc1 (stereo not drawn) | inactive
18 | CC(CCc1ccccc1)Nc1ncnc2c1CN(C1CCNC1)C(=O)CN2C (stereo not drawn) | inactive
19 | CC(=O)NCCC(=O)N1Cc2ccccc2CC2(CCCN2CC2CCNC2)C1 (stereo not drawn) | inactive
20 | O=C1NCc2ccccc2CC12CCN(CCCc1ccccc1)CC2 | inactive
21 | CC(CO)Nc1ncnc2c1CN(C1CCCNC1)C(=O)CN2C (stereo not drawn) | inactive
22 | COc1ccc(NC2CN(C(=O)OC(C)(C)C)C2)cc1 | inactive
23 | CN(C)CC(=O)N1Cc2ccccc2CC2(CCCN(CC3CCNC3)C2)C1 (stereo not drawn) | inactive
24 | CN1CC(=O)N(C2CCCNC2)Cc2c(NC3CCCCC3O)ncnc21 (stereo not drawn) | inactive
25 | NCCC(=O)N1CCCC2(Cc3ccccc3CN2C(=O)c2ccccc2)C1 (stereo not drawn) | inactive
26 | Cc1ccc(-c2cccc(CN)c2)c(C)c1 | inactive
27 | CC(C)c1nc2c(c(-c3ccc(Cl)cc3)n1)CCN(C(=O)c1ccc3c(c1)OCO3)CC2 | inactive

Row | SMILES | outcome
28 | CCOc1cccc(CN2CCCC23Cc2ccccc2CNC3=O)c1 (stereo not drawn) | inactive
29 | CN(C)C(=O)N1Cc2ccccc2OC2(CCN(C(=O)Cc3cnc[nH]3)CC2)C1 | inactive
30 | C[S+](=O)([O-])N1CCC(c2nnc3n2CCNC3)CC1 | inactive
31 | Cn1nc(C2CCCNC2)c2c(C(=O)NC3CC3)cc(C3CC3)nc21 (stereo not drawn) | inactive
32 | COc1ccc(N2CC3CCC(C2)N3Cc2ccc(C#N)cc2)cc1 | inactive
33 | O=C1NCc2ccccc2CC12CCN(Cc1ccccc1Br)C2 (stereo not drawn) | inactive
34 | COc1ccc(N2CC3CCC(C2)N3C(C)=O)cc1 | inactive
35 | CC(C)NCCN1CCCC1 | inactive
36 | O=C1NCc2ccccc2CC12CCCN2Cc1cccc(O)c1 (stereo not drawn) | inactive
37 | NCc1ccc(-c2cccc(Cl)c2)cc1 | inactive
38 | CN1CC(=O)N(C2CCNCC2)Cc2c(NCC3CCCCC3)ncnc21 | inactive
39 | COc1ccc(CNc2ncnc3c2CN(C2CCNC2)C(=O)CN3C)cc1OC (stereo not drawn) | inactive
40 | O=C(c1cn2c(n1)CN([S+](=O)([O-])c1cccc(C(F)(F)F)c1)CC2)N1CCOCC1 | inactive
41 | COc1ccc(N(C)C2CN(C(=O)OC(C)(C)C)C2)cc1 | inactive
42 | CC(C)OCCCNc1ncnc2c1CN(C1CCNC1)C(=O)CN2C (stereo not drawn) | inactive
43 | Cc1cc(C(=O)N2CCOCC2)c2c(C3CCNCC3)noc2n1 | inactive
44 | CC(C)Cc1ccc(CN2CCC3(Cc4ccccc4CNC3=O)C2)cc1 (stereo not drawn) | inactive
45 | FC(F)(F)c1cccc(C2=NOC3(CCN(Cc4ccsc4)C3)C2)c1 (stereo not drawn) | inactive
46 | CN1CC(=O)N(C2CCCNC2)Cc2c(NCCO)ncnc21 (stereo not drawn) | inactive
47 | O=C(O)c1cccc(-c2ccc(OC(F)(F)F)cc2)c1 | inactive
48 | CN1CC(=O)N(C2CNC2)Cc2c(NCC3CC3)ncnc21 | inactive
49 | O=Cc1cccc(-c2cncc(C(=O)O)c2)c1 | inactive
50 | CC(C)[S+](=O)([O-])N1CCN(c2ccc(C=O)cc2)C(=O)C1 | inactive
51 | COc1ccccc1CNc1ncnc2c1CN(C1CCCNC1)C(=O)CN2C (stereo not drawn) | inactive
52 | N#Cc1cccc(CN2CCCC(c3nc4ccc(F)cc4c(=O)[nH]3)C2)c1 (stereo not drawn) | inactive
53 | NCc1cccc(-c2cc(C(F)(F)F)ccc2Cl)c1 | inactive
